In PubChem BioAssay AID504329 (Southern Research Specialized Biocontainment Screening …, 2011):
Among all 340,000 compounds or so, about 1,000 (0.29%) were called active. These entries were drawn from the full list. Entries with a potency or affinity are not part of this list. A number with no mark means an inactive call. Rule as the data show it: inconclusive = inhibition above about 27% without an active follow-up result; inactive = below that.

Test: H1N1 influenza NS1A inhibitors, functional cell based assay (AID 504329)
Conditions: percent inhibition, at 12.5 µM, stronger effect = higher value

SMILES | inhibition
CCOC(=O)N1CCC(=C(C#N)C(=O)Nc2cc(OC)ccc2OC)CC1 | 7.42%
COc1ccccc1-c1nc(SCC(=O)Nc2ccccc2F)n[nH]1 | -2.78%
COc1ccccc1NC(=O)CSc1n[nH]c(-c2ccco2)n1 | -13%
O=C(CSc1n[nH]c(-c2cccnc2)n1)Nc1ccccc1 | -8.39%
COc1ccccc1NC(=O)CSc1n[nH]c(-c2cccnc2)n1 | 2.96%
O=C(CSc1n[nH]c(-c2cccnc2)n1)Nc1cccc(Cl)c1 | 0.29%
Cc1nc(SCC(=O)Nc2cccc(Cl)c2)n[nH]1 | -19.4%
O=C(CSc1n[nH]c(-c2ccco2)n1)Nc1ccccc1F | 2.4%
O=C(CSc1n[nH]c(-c2ccncc2)n1)Nc1ccccc1 | -1.24%
CCOC(=O)c1c(C)[nH]c(C)c1S(=O)(=O)N(C)CC(=O)Nc1ccccc1F | -8.93%
COc1ccc(OC2C(=O)N(CCc3ccc(OC)c(OC)c3)C2c2ccc3c(c2)OCO3)cc1 (stereo not given) | 22.8%
Cc1cc(C)cc(OCC(O)Cn2nc(C)cc2C)c1 (stereo not given) | -5.82%
CC(C)Cc1nc(Cl)c(C#N)c2c1CCCC2 | 0.11%
COCC1CCN(C(=O)C2CCC(=O)N(C3CCCCCC3)C2)CC1 (stereo not given) | 8.12%
COC(=O)CN1C(=O)Nc2ccc(Cl)cc2C1c1ccccc1 (stereo not given) | 4.9%
CC(=O)c1nn(-c2cccc(C)c2)cc1C(=O)c1cccc(Br)c1 | 2.16%
O=C(Nc1ccc(F)cc1)c1ccc(CSc2ccc(Cl)cc2)o1 | -1.55%
C=CCn1c(SCC(=O)C(C)(C)C)nnc1-c1ccccn1 | -6.69%
COc1ccccc1N1CCN(S(=O)(=O)c2c(C(=O)N3CCOCC3)c(C)n(C)c2C)CC1 | 6.32%
CCCCCOc1ccc(C(O)C(CN2CCOCC2)c2ccccc2)cc1 (stereo not given) | -5.3%
C[C@H](CO)N1C[C@H](C)[C@@H](CN(C)Cc2ccncc2)Oc2c(NS(=O)(=O)c3ccccc3)cccc2C1=O | -17%
O=C(CSc1n[nH]c(-c2cccnc2)n1)Nc1ccc(Cl)cc1 | 2.6%
COc1ccc(NC(=O)CSc2n[nH]c(-c3ccco3)n2)cc1 | -5.29%

SMILES | inhibition
COc1ccc(NC(=O)CSc2ccccn2)cc1 | 4.92%
O=C(CSc1n[nH]c(-c2ccco2)n1)Nc1ccc(F)cc1 | 7.45%
Cc1ccccc1NC(=O)CSc1n[nH]c(-c2ccccn2)n1 | -5.83%
O=C(CSc1n[nH]c(-c2ccncc2)n1)Nc1ccc(F)cc1 | 0.02%
Cc1ccc(C)c(NC(=O)CSc2n[nH]c(-c3ccncc3)n2)c1 | -3.36%
O=C(CSc1n[nH]c(-c2ccncc2)n1)Nc1ccc(Cl)cc1 | -0.89%
C[C@@H](NC(=O)Cn1cnc2c(NCc3ccccc3)ncnc21)c1cccc2ccccc12 | -9.17%
CCN(CC(=O)Nc1ccccc1C(F)(F)F)C(=O)CCS(=O)(=O)c1ccc(Cl)cc1 | -2.32%
CC(C)CN(C(=O)CN(C)CC(=O)Nc1ccc(Cl)c(C(F)(F)F)c1)c1c(N)n(CC(C)C)c(=O)[nH]c1=O | -3.46%
CN=C1CC(C)(C)CC(=O)/C1=C(/O)CCCN1C(=O)c2ccccc2C1=O | -2.2%
CC12CCC(=O)N1C(C(=O)Nc1nc(-c3ccc(F)c(F)c3)cs1)CS2 (stereo not given) | -0.9%
Cc1cccc(NC(=S)NC2CC3CCCC(C2)N3CC(C)C)c1 (stereo not given) | -0.58%
COc1cccc(CN2CC(C(=O)N(C)Cc3ccnc4ccccc34)CCC2=O)c1 (stereo not given) | -0.38%
COc1cc2cc(CN(CCCN3CCOCC3)C(=O)Nc3ccccc3F)c(=O)[nH]c2cc1OC | -7.1%
CCCCNC(=O)Cc1coc2ccc3ccccc3c12 | -8.22%
CCC(C)[C@H](NS(=O)(=O)c1ccc(C)cc1)C(=O)N1CCC(C(=O)N[C@H](C(=O)O)c2ccccc2)CC1 (stereo not given in full) | -3.12%
COc1ccc2[nH]c3c(c2c1)CCN1C(=O)C(CC(=O)NCCCn2ccnc2)C[C@H](C(=O)N2CCOCC2)[C@@]31C (stereo not given in full) | -0.65%
COc1ccc(S(=O)(=O)N2CN3CCN(C3)C2)cc1OC | -1.61%
CC(=O)Nc1cccc(OCC(=O)NCCC2=CCCCC2)c1 | 5.18%
Cc1ccc(NC(=O)CSc2n[nH]c(-c3ccco3)n2)cc1 | -7.19%
Cc1ccc(NC(=O)CSc2n[nH]c(-c3ccncc3)n2)cc1 | -14.5%
CCC(C)(C)C1CCc2[nH]nc(C(=O)NCCCNC(=O)OC(C)(C)C)c2C1 (stereo not given) | 7.94%
Cc1ccccc1CN1CCN(CC(=O)NCc2ccccc2)CC1 | -8.48%

SMILES | inhibition
COc1ccc(C2CC(=O)Oc3c(C(CCN4CCOCC4)c4cc(OC)c(OC)c(OC)c4)c(OC)cc(OC)c32)cc1 (stereo not given) | -11.8%
COc1cc(C(CCN2CCOCC2)c2c(OC)cc(OC)c3c2OC(=O)CC3c2ccc(N(C)C)cc2)cc(OC)c1OC (stereo not given) | 13.9%
COc1cc(C2CC(=O)Oc3c(C(CCN4CCOCC4)c4ccc(N(C)C)cc4)c(OC)cc(OC)c32)cc(OC)c1OC (stereo not given) | 19.5%
COc1ccc(C2CC(=O)Oc3c(C(CCN4CCN(c5ccccc5)CC4)c4ccc(N(C)C)cc4)c(OC)cc(OC)c32)cc1 (stereo not given) | 16.5%
COc1cc(C2CC(=O)Oc3c(C(CCN4CCN(c5ccccc5)CC4)c4ccc(N(C)C)cc4)c(OC)cc(OC)c32)cc(OC)c1OC (stereo not given) | 18%
COc1ccc(C(CCN2CCCC(C)C2)c2c(OC)cc(OC)c3c2OC(=O)CC3c2cc(OC)c(OC)c(OC)c2)cc1 (stereo not given) | -7.41%
Cc1ccc(S(=O)(=O)NC(C)C(=O)Nc2ccc(C(N)=O)cc2)cc1 (stereo not given) | 7.11%
CN1C(=O)/C(=C\c2ccncc2)SC1=Nc1ccccc1 | 2.83%
CC(CCc1ccccc1)NC(=O)c1ccco1 (stereo not given) | 18.9%
COc1ccc(N=c2oc3c(OC)cccc3cc2C(=O)NCc2ccco2)c(OC)c1 | 10.4%
CCOc1ccccc1N(C(=O)c1snc(C(N)=O)c1N)C(C(=O)NCc1ccccc1)c1ccc(O)cc1 (stereo not given) | 11.4%
CCOc1cc(/C=N/NC(=O)c2cccc([N+](=O)[O-])c2)ccc1OS(=O)(=O)c1ccccc1 | -5.88%
OCCC1CN(C2CSCCSC2)CCN1Cc1ccccc1 (stereo not given) | -6.56%
CN1CCN(c2ccc(CNS(=O)(=O)c3ccc(F)cc3Cl)cc2)CC1 | -10.3%
Cc1nc(SCC(=O)NCc2ccccc2)c2c(=O)n(C)c(=O)n(C)c2n1 | -13.1%
Cc1ncc(CO)c(/C=N/NC(=O)c2ccc(O)cc2)c1O | 15.5%
O=C(N/N=C/c1ccccn1)c1cccc(S(=O)(=O)N2CCCC2)c1 | -3%
Cc1ncc(CO)c(/C=N/NC(=O)c2ccoc2C)c1O | 7.34%
Cc1ncc(CO)c(/C=N/NC(=O)c2ccccc2Br)c1O | 18.5%
COc1ccccc1NS(=O)(=O)c1cccc(C(=O)N/N=C/c2c(CO)cnc(C)c2O)c1 | 17.7%
COc1ccc(C(=O)N/N=C/c2c(CO)cnc(C)c2O)cc1 | 21.8%
CC(C)C(NC(=O)C1CC(=O)N(Cc2ccccc2)C1)c1nc2ccccc2[nH]1 (stereo not given) | -13.6%
O=C(c1cc2ccccc2c(=O)o1)N1CCCCCC1 | -12.3%

SMILES | inhibition
Cc1cc(N2CCOCC2)ccc1/C=C1\NC(=O)N(Cc2ccccc2F)C1=O | -4.62%
CC(=O)Nc1nc(CCl)cs1 | -0.43%
NS(=O)(=O)c1ccc(N=Nc2c(O)ccc3ccccc23)cc1 | 7.02%
O=S(=O)(O)c1cccc(N=Nc2c(O)ccc3ccccc23)c1 | 22.8%
Oc1[nH]c2ccccc2c1N=Nc1ccccc1F | -4.52%
Cn1c(O)c(N=Nc2ccc(F)cc2)c2ccccc21 | -0.89%
O=C(O)c1cc2ccccc2c(N=Nc2cccnc2)c1O | 16.2%
NS(=O)(=O)c1ccc(N=Nc2c(O)c(C(=O)O)cc3ccccc23)cc1 | 14%
Oc1ccc(N=Nc2ccc3ccccc3c2)cc1 | 3.88%
O=C(O)c1cc(N=Nc2c(O)ccc3ccccc23)cc(C(=O)O)c1 | 13.6%
Cc1ccccc1C(=O)N=c1sccn1C | -5.97%
O=C(NC1CCCCC1)c1c(O)nc2sccn2c1=O | 0.11%
O=C(COc1ccccc1Cl)Nc1ccccc1C(=O)Nc1cccc(C(=O)O)c1 | 1.12%
COc1ccc(-c2cc(C(=O)Nc3cccc(S(=O)(=O)NCc4ccco4)c3)c3ccccc3n2)cc1OC | -2.45%
COc1ccccc1C(=O)N/C(=C\c1ccc(Br)cc1)C(=O)NCCO | -1.68%
COC(=O)N/N=C(\C)c1ccc(C)c([N+](=O)[O-])c1 | 2.68%
CCC(CC)C(=O)Nc1nnc(S(=O)(=O)Nc2ccccc2C)s1 | -5.98%
O=C(COc1ccccc1)NCC(=O)N/N=C/c1ccco1 | 8.38%
O=C(Nc1ccccc1N1CCOCC1)c1cccc(Oc2ccccc2)c1 | 5.8%
Oc1[nH]c2ccccc2c1N=Nc1ccccn1 | -23.1%
CCCCn1c(O)c(N=Nc2ccccn2)c2ccccc21 | -1.48%
